Measured values published in the supplement of paper PMC6607015.
Where a name gives a salt, the structure may show the parent alone.

Experiments:
Details in all cases: compound concentration in added solution (µM; 5 µl added to 20 µl cells): 10; 18 h
A431 [1] = assay: LBPA endosome anti-LBPA integrated intensity (sum per cell), Z-score; higher = more LBPA staining
Outline: (§1)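 The data are Z-scores, normalised in AcuityXpress, of integrated LBPA or filipin intensity in each cell, either whole-cell or restricted to LBPA endosomes. HeLa MZ or A431 cells, 3,500 per well in 20 µl, were seeded onto 5 µl of 10 µM compound solution in duplicate 384-well plates and incubated 18 h. Fixed cells were stained and imaged, with intensities extracted by MetaXpress segmentation.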

HeLa MZ [2] = assay: as above
Outline: as §1

A431 [3] = assay: whole-cell filipin (free cholesterol) integrated intensity, Z-score; higher = more cholesterol staining
Outline: as §1

HeLa MZ [4] = assay: as above
Outline: as §1

A431 [5] = assay: filipin (cholesterol) integrated intensity within LBPA endosomes, Z-score; higher = more cholesterol in LBPA endosomes
Outline: as §1

HeLa MZ [6] = assay: as above
Outline: as §1

Row | SMILES | LBPA endosome anti-LBPA integrated intensity (z-score) (A431 [1]) | LBPA endosome anti-LBPA integrated intensity (z-score) (HeLa MZ [2]) | whole-cell filipin (z-score) (A431 [3]) | whole-cell filipin (z-score) (HeLa MZ [4]) | filipin (z-score) (A431 [5]) | filipin (z-score) (HeLa MZ [6])
1 | C[C@]12CCC(=O)C=C1CC[C@@H]1[C@@H]2C(=O)C[C@]2(C)C(=O)CC[C@@H]12 [Adrenosterone] | 0.667 | 1.59 | 1.61 | 2.01 | 1 | 0.731
2 | NC(=O)C[S+]([O-])C(c1ccccc1)c1ccccc1 (configuration not stated) [Modafinil] | -0.574 | -0.833 | -0.743 | -0.382 | -0.532 | -0.453
3 | O=P1(NCCCl)OCCCN1CCCl (configuration not stated) [Ifosfamide] | -0.43 | -0.294 | 0.0112 | -0.489 | -0.396 | -0.611
4 | CNC(=O)Oc1ccc2c(c1)[C@]1(C)CCN(C)[C@@H]1N2C [Eserine sulfate, physostigmine sulfate] | -0.59 | -0.404 | -0.783 | -0.229 | -0.479 | -0.36
5 | CCC1(CC)C(=O)C=CNC1=O [Pyrithyldione] | -0.626 | -1.42 | -0.51 | -0.44 | -0.527 | -0.593
6 | CC(=O)OCC(=O)[C@H]1CC[C@H]2[C@@H]3CC[C@H]4C[C@H](O)CC[C@]4(C)[C@H]3C(=O)C[C@]12C [Alfadolone acetate] | 0.719 | 1.43 | 0.996 | 0.815 | 0.478 | 0.736
7 | C=C1[C@@H]2CC[C@H]3[C@]4(C)C[C@H](O[C@@H]5O[C@H](CO)[C@@H](OS(=O)(=O)O)[C@H](OS(=O)(=O)O)[C@H]5OC(=O)CC(C)C)C[C@@H](C(=O)O)[C@H]4CC[C@]3(C2)[C@@H]1O [Atractyloside potassium salt] | -0.439 | -0.0672 | -0.293 | -0.252 | -0.383 | -0.47
8 | C#CCN(C)[C@H](C)Cc1ccccc1 [Selegiline hydrochloride] | -0.688 | -1.62 | -0.708 | -0.332 | -0.535 | -0.657
9 | C(#CCN1CCCC1)CN1CCCC1 [Tremorine dihydrochloride] | -0.282 | 0.485 | -0.922 | -0.198 | -0.368 | 0.452
10 | C=C1CC[C@@]2(O)[C@H]3Cc4ccc(O)c5c4[C@@]2(CCN3CC2CC2)[C@H]1O5 [Nalmefene hydrochloride] | -0.278 | 0.776 | -0.193 | -0.0735 | -0.304 | 0.0741
11 | C[N+]12CCC(CC1)C(OC(=O)C(O)(c1ccccc1)c1ccccc1)C2 (configuration not stated) [Clidinium bromide] | -0.478 | -0.195 | -0.441 | -0.644 | -0.455 | -0.364
12 | C1CCc2nnnn2CC1 [Pentylenetetrazole] | -0.641 | -1.19 | -0.85 | -0.876 | -0.452 | -0.614
13 | CC[C@@H](C(N)=O)N1CCCC1=O [Levetiracetam] | -0.634 | -1.5 | -0.363 | 0.0516 | -0.585 | -0.523
14 | O=C(NCNC(=O)NC1C(=O)NC(=O)N1CO)NC1C(=O)NC(=O)N1CO (configuration not stated) [Imidurea] | -0.433 | 0.0233 | -0.35 | -0.63 | -0.459 | -0.511
15 | CC[C@@]1([C@@H]2O[C@@H]([C@H]3O[C@@](O)(CO)[C@H](C)C[C@@H]3C)C[C@@H]2C)CC[C@H]([C@]2(C)CC[C@]3(C[C@H](O)[C@@H](C)[C@@H]([C@@H](C)[C@@H](OC)[C@H](C)C(=O)O)O3)O2)O1 [Monensin sodium salt] | – | -0.505 | – | -1.99 | – | 0.206
16 | COc1cccc(C2(O)CCCCC2CN(C)C)c1 (configuration not stated) [Tramadol hydrochloride] | -0.437 | 0.543 | -0.062 | -0.487 | -0.403 | -0.176
17 | CC(C)C[C@H]1C(=O)N2CCC[C@H]2[C@]2(O)O[C@](NC(=O)[C@@H]3C=C4c5cccc6[nH]c(Br)c(c56)C[C@H]4N(C)C3)(C(C)C)C(=O)N12 [Bromocryptine mesylate] | 0.99 | 2.32 | 1.54 | 0.742 | 0.487 | 0.695
18 | O=c1[nH]c2ccccc2n1C1CCN(CCCC(c2ccc(F)cc2)c2ccc(F)cc2)CC1 [Pimozide] | 0.798 | 0.814 | 0.271 | -0.393 | 0.65 | 0.34
19 | O=C(CCCN1CCC2(CC1)C(=O)NCN2c1ccccc1)c1ccc(F)cc1 [Spiperone] | 1.39 | 1.71 | 1.66 | 1.7 | 1.87 | 2.13
20 | N[C@@H]1C[C@H]1c1ccccc1 [Tranylcypromine hydrochloride] | -0.505 | -0.919 | -0.309 | -0.693 | -0.48 | -0.53
